Source: PubChem BioAssay (Tox21)
Results filed as inconclusive are left out. Active and inactive are the calls of the source. Unless noted, the call rests on the fitted dose curve; in most records, active means well fitted curve in the direction sought with a large enough effect in the repeat runs; inconclusive means weak or mixed curves; inactive means no such curve, though single readings can be large; an effect the other way counts as inactive or inconclusive.

Experiments:
[1] = qHTS assay to identify small molecule agonists of the constitutive androstane receptor (CAR) signaling pathway - cell viability counter screen (AID 1224836); further: nearly all actives have a fitted effect of over 45% in size
In short: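 Viability read-out: CellTiter-Fluor fluorescence after 23 h compound exposure at 37 C/5% CO2 in double-stable HepG2-CYP2B6-hCAR cells, with PK11195 present at 0.75 uM final; compounds tested in 15-point titration.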

[2] = qHTS assay to identify small molecule antagonists of the constitutive androstane receptor (CAR) signaling pathway - cell viability counter screen (AID 1224837); further: nearly all actives have a fitted effect of over 45% in size
In short: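 Counter screen run in HepG2-CYP2B6-hCAR cells: 4 hr settle, compound titration (15 concentrations) with 50 nM CITCO, 23 hr at 37 C/5% CO2, CellTiter-Fluor fluorescence.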

[3] = biological target: Nuclear receptor subfamily 1 group I member 3 (Homo sapiens) (UniProt Q14994); assay: qHTS assay to identify small molecule antagonists of the constitutive androstane receptor (CAR) signaling pathway (AID 1224838);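 further: HepG2 cells stably expressing hCAR with CYP2B6 luciferase reporter stimulated by CITCO; nearly all actives have a fitted effect of over 40% in size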
In short: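 Cell line: HepG2 double-stable for hCAR and CYP2B6-2.2kb reporter. Agonist: CITCO, 50 nM final. Compounds: 15 concentrations, 24 h, 37 C. Detection: ONE-Glo luminescence.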

[4] = biological target: Nuclear receptor subfamily 1 group I member 3 (Homo sapiens) (UniProt Q14994); assay: qHTS assay to identify small molecule agonists of the constitutive androstane receptor (CAR) signaling pathway (AID 1224839);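 further: HepG2 cells stably carrying human CAR and a CYP2B6 luciferase reporter; nearly all actives have a fitted effect of over 15% in size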
In short: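 Luminescence read-out (ONE-Glo, 30 min, room temperature) from double-stable HepG2-CYP2B6-hCAR cells exposed 24 h to 15-point compound series in presence of 0.75 uM PK11195 final.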

[5] = qHTS assay to identify small molecule antagonists of the estrogen related receptor signaling pathway with the pleiotropic PPARgamma coactivator (PGC) from Tox21 10K library (AID 1224841; call rule not given here; further: actives are mostly falling curves and most rising ones were filed inactive; nearly all actives have a fitted effect of over 50% in size; further: potency means the concentration at half of the fitted maximal effect)
In short: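 qHTS antagonist format: PGC/ERR cells, 2k/well, compound in DMSO by pin transfer after 6 h attachment, 18 h treatment at 37 C, One-Glo luminescence read at 30 min.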

[6] = qHTS assay to identify small molecule agonists of the estrogen related receptor signaling pathway with the pleiotropic PPARgamma coactivator (PGC) from Tox21 10K library (AID 1224842); further: nearly all actives have a fitted effect of over 15% in size
In short: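 PGC/ERR reporter cells (NTP line) were seeded 2,000 per well, rested 6 h at 37 C/5% CO2, then pin-dosed with compounds in DMSO for 18 h at 37 C; luciferase read by One-Glo luminescence after 30 min at room temperature.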

[7] = biological target: Thyrotropin receptor (Homo sapiens) (UniProt P16473); assay: qHTS assay to identify small molecule agonists of the thyroid stimulating hormone receptor (TSHR) signaling pathway (AID 1224843; calls by dose curve; further: nearly all actives have a fitted effect of over 45% in size)
In short: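 Cell line HEK293 with TSHR; density 800/well. Exposure 30 min RT. Readout HTRF cAMP (cAMP-d2/anti-cAMP-cryptate), 1 h RT before reading.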

[8] = qHTS assay to identify small molecule agonists of H2AX (AID 1224845; active means well fitted activation curve with a large enough effect in the signal ratio in the repeat runs, not every such curve was filed as active; the % refers to the signal ratio)
In short: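 Wild-type CHO-K1 cells plated overnight, then exposed 3 hr at 37C to compounds at 15 concentrations (0.76% DMSO). Lysed, then HTRF anti-pH2AX(S139)-cryptate/anti-H2AX-d2 detection after 24 hr at room temperature; emissions 665 and 620 nm.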

[9] = qHTS assay to identify small molecule agonists of the hypoxia (HIF-1) signaling pathway (AID 1224846; active means well fitted activation curve with a large enough effect in the signal ratio in the repeat runs, not every such curve was filed as active; the % refers to the signal ratio)
In short: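 A low-serum medium (0.5% dialyzed FBS) holding 2,000 HRE-bla ME-180 cells per well is preincubated for 5 hrs, dosed with compounds by pintool, and kept a further 17 hrs at 37C, 5% CO2 before CCF4-AM FRET detection of beta-lactamase.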

[10] = qHTS assay to identify small molecule agonists of H2AX - cell viability counter screen (AID 1224847; calls by dose curve; further: top concentration of the series differs between compounds; nearly all actives have a fitted effect of over 30% in size)
In short: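 CHO-K1 wt, 1000 cells/well, o/n 37C; cpds 15 conc, 3 h 37C, 0.76% DMSO; CellTiter-Glo, 30 min RT, luminescence.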

[11] = qHTS assay to identify small molecule antagonists of the estrogen related receptor (ERR) signaling pathway from Tox21 library (AID 1224848); further: nearly all actives have a fitted effect of over 50% in size; further: potency means the concentration at half of the fitted maximal effect
In short: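 Screening used an ERR reporter line supplied by NTP, exposed for 18 h at 37 C to library compounds delivered in DMSO. Signal was luciferase luminescence developed with ONE-Glo at room temperature for 30 min.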

[12] = qHTS assay to identify small molecule agonists of the estrogen related receptor (ERR) signaling pathway from Tox21 library (AID 1224849; calls by dose curve; further: nearly all actives have a fitted effect of over 15% in size); details: ERR reporter cell line, ONE-Glo luciferase, 18 h
In short: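 Screening used an NTP-provided ERR luciferase cell line. Compounds in DMSO were added 6 h after seeding and left 18 h at 37 C before a 30 min ONE-Glo step and luminescence reading.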

[13] = qHTS RealTime-Glo MT Cell Viability Assay in HepG2 cells - 24 hour (AID 1224867); further: nearly all actives have a fitted effect of over 50% in size
In short: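 Viability was tracked continuously by NanoLuc luminescence from prosubstrate reduced by living HepG2 cells, at successive time points over 40 h of compound exposure. Cells with reagent were preincubated 5 h at 37 °C before compound addition.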

[14] = qHTS RealTime-Glo MT Cell Viability Assay in HEK293 cells - 32 hour (AID 1224868); further: nearly all actives have a fitted effect of over 50% in size; further: potency means the concentration at half of the fitted maximal effect
In short: (§1)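 Viability tracked continuously by luminescence as live cells reduce a prosubstrate for NanoLuc; HEK293 cells preincubated 5 h, compound-treated at 37 C, and read at 0, 8, 16, 24, 32 and 40 h.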

[15] = A CellTox Green Cytotoxicity Assay to monitor cytotoxicity in HEK293 cells - 0 hour (AID 1224869); further: nearly all actives have a fitted effect of over 50% in size
In short: (§2)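 Fluorescence intensity, read at 0, 8, 16, 24, 32 and 40 h of compound treatment, reflected dye binding to DNA of dead HEK293 cells; compounds (23 nL, DMSO) were added 5 h after plating cells with reagent.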

[16] = qHTS RealTime-Glo MT Cell Viability Assay in HepG2 cells - 40 hour (AID 1224870); further: nearly all actives have a fitted effect of over 50% in size
In short: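 HepG2 cells mixed with RealTime-Glo MT reagents (NanoLuc plus cell-permeant prosubstrate) were seeded at 600 cells/well, incubated 5 h at 37 C/5% CO2, then pinned with compounds in DMSO; nonlytic luminescence tracked viability during 40 h treatment.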

[17] = qHTS RealTime-Glo MT Cell Viability Assay in HEK293 cells - 16 hour (AID 1224872)
In short: as §1

[18] = qHTS assay to identify small molecule antagonists of the estrogen related receptor signaling pathway with the pleiotropic PPARgamma coactivator (PGC) from Tox21 10K library - cell viability counter screen (AID 1224840; active means well fitted cell-killing curve with a large enough effect in the repeat runs, not every such curve was filed as active; further: nearly all actives have a fitted effect of over 40% in size)
In short: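 Following seeding of 2,000 PGC/ERR cells/well and 6 hours' incubation, test compounds were delivered in DMSO. The plates then sat 17.5 hours at 37 C before a fluorogenic live-cell protease reagent (CellTiter-Fluor) was read after 30 min.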

[19] = A CellTox Green Cytotoxicity Assay to monitor cytotoxicity in HEK293 cells - 40 hour (AID 1224871); further: nearly all actives have a fitted effect of over 45% in size
In short: as §2

[20] = qHTS assay to identify small molecule agonists of the hypoxia (HIF-1) signaling pathway - cell viability counter screen (AID 1224844; calls by dose curve; further: nearly all actives have a fitted effect of over 50% in size)
In short: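 Cells (HRE-bla ME-180, 2,000 per well) sat 5 hrs at 37C, got compound for 17 hrs, were read for CCF4-AM FRET, and were finally lysed with CellTiter-Glo for a 30 min room-temperature luminescence read.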
On the % scale 0 is the no-effect control and ±100 the full control effect.

Sequence of Nuclear receptor subfamily 1 group I member 3 (Homo sapiens) (Q14994 whole entry, looked up): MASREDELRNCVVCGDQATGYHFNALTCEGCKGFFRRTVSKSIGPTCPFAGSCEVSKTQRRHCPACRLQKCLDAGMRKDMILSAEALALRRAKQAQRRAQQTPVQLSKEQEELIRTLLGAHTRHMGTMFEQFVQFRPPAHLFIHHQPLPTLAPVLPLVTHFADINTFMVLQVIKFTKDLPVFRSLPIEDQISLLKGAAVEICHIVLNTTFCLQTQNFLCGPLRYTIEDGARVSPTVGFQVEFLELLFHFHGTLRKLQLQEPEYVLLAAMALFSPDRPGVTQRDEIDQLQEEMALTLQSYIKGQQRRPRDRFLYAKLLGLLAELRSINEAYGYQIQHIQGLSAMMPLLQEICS
Sequence of Thyrotropin receptor (Homo sapiens) (P16473 whole entry, looked up): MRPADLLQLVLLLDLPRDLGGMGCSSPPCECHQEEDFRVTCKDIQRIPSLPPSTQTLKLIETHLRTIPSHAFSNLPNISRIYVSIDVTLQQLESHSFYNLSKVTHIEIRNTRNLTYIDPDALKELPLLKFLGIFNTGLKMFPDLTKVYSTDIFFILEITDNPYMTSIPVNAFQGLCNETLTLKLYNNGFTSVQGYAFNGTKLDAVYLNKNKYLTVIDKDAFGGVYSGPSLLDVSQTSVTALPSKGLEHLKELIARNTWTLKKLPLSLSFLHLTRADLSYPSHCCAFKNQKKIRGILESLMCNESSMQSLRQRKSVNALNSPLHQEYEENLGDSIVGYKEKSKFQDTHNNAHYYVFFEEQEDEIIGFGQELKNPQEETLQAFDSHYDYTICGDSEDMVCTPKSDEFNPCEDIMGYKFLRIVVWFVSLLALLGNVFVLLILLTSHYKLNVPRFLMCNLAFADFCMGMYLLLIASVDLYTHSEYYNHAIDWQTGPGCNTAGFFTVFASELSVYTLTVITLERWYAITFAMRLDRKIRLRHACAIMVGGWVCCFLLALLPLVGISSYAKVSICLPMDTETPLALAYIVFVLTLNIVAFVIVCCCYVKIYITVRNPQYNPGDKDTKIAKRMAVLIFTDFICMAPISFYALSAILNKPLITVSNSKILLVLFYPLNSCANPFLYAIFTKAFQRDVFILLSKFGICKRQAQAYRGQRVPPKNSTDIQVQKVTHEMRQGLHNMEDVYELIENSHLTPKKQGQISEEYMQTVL

Sc1nc2ccccc2s1
inactive: Potency [1] | Potency [2] | Potency [3] | Potency [4] | Potency [5] | Potency [6] | Potency [7] | Potency [8] | Potency [9] | Potency [10] | Potency [11] | activity change, positive = activation ([12]; at 92.4 µM (top of the series)) 0.0626% | Potency [13] | Potency [14] | Potency [15] | Potency [16] | Potency [17]

Clc1ccnc(Cl)n1
inactive: Potency [1] | Potency [2] | Potency [3] | Potency [4] | Potency [18] | Potency [8] | Potency [10] | Potency [11] | activity change, positive = activation ([12]; at 92.4 µM (top of the series)) -1.53% | Potency [13] | Potency [14] | Potency [15] | Potency [16] | Potency [19] | Potency [17]

CCCCOC(=O)CO
inactive: Potency [1] | Potency [2] | Potency [3] | Potency [4] | Potency [18] | Potency [20] | Potency [8] | Potency [9] | Potency [10] | Potency [13] | Potency [14] | Potency [15] | Potency [16] | Potency [19] | Potency [17]

CC1=CCC(=C(C)C)CC1
inactive: Potency [1] | Potency [2] | Potency [3] | Potency [4] | Potency [18] | Potency [20] | Potency [8] | Potency [9] | Potency [10] | Potency [13] | Potency [14] | Potency [15] | Potency [16] | Potency [19]

C#C[C@]1(OC(C)=O)CC[C@H]2[C@@H]3CCC4=C[C@@H](OC(C)=O)CC[C@@H]4[C@H]3CC[C@@]21C
active: Potency [5] 21.1 µM | Potency [11] 23.7 µM | Potency [14] 21.3 µM
inactive: Potency [1] | Potency [2] | Potency [4] | Potency [18] | Potency [6] | Potency [7] | Potency [20] | Potency [9] | activity change, positive = activation ([12]; at 42.5 µM (top of the series)) -53.5% | Potency [13] | Potency [15]

O=C(O)c1cc(-c2ccc(F)cc2F)ccc1O
inactive: Potency [1] | Potency [2] | Potency [3] | Potency [18] | Potency [6] | Potency [20] | Potency [8] | Potency [9] | Potency [11] | activity change, positive = activation ([12]; at 42.5 µM (top of the series)) -14.2% | Potency [13] | Potency [14] | Potency [15] | Potency [19]
active: Potency [5] 9.44 µM

CC[N+](CC)(CC)CCOC(=O)C(C1CCCC1)C1CCCC1
inactive: Potency [1] | Potency [2] | Potency [18] | Potency [6] | Potency [20] | Potency [8] | Potency [9] | Potency [10] | activity change, positive = activation ([12]; at 42.5 µM (top of the series)) -21.2% | Potency [13] | Potency [15] | Potency [16] | Potency [19]

COC(=O)c1ccccc1OC
inactive: Potency [1] | Potency [2] | Potency [18] | Potency [5] | Potency [7] | Potency [20] | Potency [8] | Potency [9] | Potency [11] | activity change, positive = activation ([12]; at 92.4 µM (top of the series)) 0.916% | Potency [13] | Potency [14] | Potency [16] | Potency [19] | Potency [17]
